Experimental data published in the supplement of paper PMC12669032.
Values without a mark were called inactive.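 Rule for the calls: active = AUC reduced over 20% with Padj below 0.05 in at least 2 of 3 replicates; inactive = otherwise.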

Legend:
Experiment in all cases: growth AUC relative to DMSO control (median of replicates) (fraction); higher = more growth (less inhibition), active = hit call of the paper
Conditions in all cases: 20 µM; 24 h
[1] = test system: Akkermansia muciniphila
Procedure, shortened: (§1)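 Hourly OD600 readings over 24 h tracked anaerobic gut bacterial monocultures grown at 37 °C in mGAM from OD600 0.05 with 20 µM compound (1% DMSO). After the minimum OD was set to 0, area under the growth curve was normalised to the plate median of solvent-only wells, or to row and column medians on the industrial chemical plate. Values are medians of three biological replicates grown on separate days.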

[2] = test system: Bacteroides caccae
Procedure, shortened: as §1

[3] = test system: Bacteroides clarus
Procedure, shortened: as §1

[4] = test system: Bacteroides dorei
Procedure, shortened: as §1

[5] = test system: Bacteroides stercoris
Procedure, shortened: as §1

[6] = test system: Bacteroides thetaiotaomicron
Procedure, shortened: as §1

[7] = test system: Bacteroides uniformis
Procedure, shortened: as §1

[8] = test system: Bifidobacterium longum subsp. longum
Procedure, shortened: as §1

[9] = test system: Clostridium difficile
Procedure, shortened: as §1

[10] = test system: Collinsella aerofaciens
Procedure, shortened: as §1

[11] = test system: Coprococcus comes
Procedure, shortened: as §1

[12] = test system: Escherichia coli ED1a
Procedure, shortened: as §1

[13] = test system: Escherichia coli IAI1
Procedure, shortened: as §1

[14] = test system: Eubacterium rectale
Procedure, shortened: as §1

[15] = test system: Fusobacterium nucleatum subsp. animalis
Procedure, shortened: as §1

[16] = test system: Lactobacillus gasseri
Procedure, shortened: as §1

[17] = test system: Lactobacillus paracasei
Procedure, shortened: as §1

[18] = test system: Odoribacter splanchnicus
Procedure, shortened: as §1

[19] = test system: Parabacteroides distasonis
Procedure, shortened: as §1

[20] = test system: Parabacteroides merdae
Procedure, shortened: as §1

Structure (SMILES)	growth AUC [1]	growth AUC [2]	growth AUC [3]	growth AUC [4]	growth AUC [5]	growth AUC [6]	growth AUC [7]	growth AUC [8]	growth AUC [9]	growth AUC [10]	growth AUC [11]	growth AUC [12]	growth AUC [13]	growth AUC [14]	growth AUC [15]	growth AUC [16]	growth AUC [17]	growth AUC [18]	growth AUC [19]	growth AUC [20]
CC(C)([CH2][Sn]([CH2]C(C)(C)c1ccccc1)([CH2]C(C)(C)c1ccccc1)[O][Sn]([CH2]C(C)(C)c1ccccc1)([CH2]C(C)(C)c1ccccc1)[CH2]C(C)(C)c1ccccc1)c1ccccc1	1.07	0.969	1.01	0.989	0.969	1.02	0.993	1.02	0.956	1.01	0.98	0.999	0.978	0.998	1.03	0.963	0.988	1.06	1.04	0.954
C=CCc1ccc(O)c(OC)c1	0.933	0.993	1.04	1	0.975	0.967	1.03	1.01	1.01	0.973	0.971	1.03	1	1.01	1	0.95	0.957	0.96	0.97	0.996
CCc1cccc(C)c1NC(=O)C(=O)O	0.965	1.01	0.999	1	0.999	0.942	1	1.02	0.972	0.983	0.985	1.02	1	0.989	0.981	0.916	0.969	0.998	0.982	1.03
CC(C)C(O)(c1ccc(OC(F)(F)F)cc1)c1cncnc1 (stereo not given)	0.853	1	0.938	0.991	1.22	0.939	0.972	1.03	0.985	1.03	1.01	0.981	0.961	0.994	0.926	1.05	1.02	0.938	0.959	0.588 (active)
CN(C)C(=O)c1cccnc1S(N)(=O)=O	1.05	1.01	1.04	1.03	1.01	0.988	1.04	1.02	1.05	1.01	1.03	1.05	1.04	1.02	1.02	1.06	1.04	1.02	1.01	1
C#CCOC(=O)[C@@H](C)Oc1ccc(Oc2ncc(Cl)cc2F)cc1	0.914	0.998	0.985	1.02	1.05	0.975	0.942	1.04	0.99	0.964	0.978	1.01	0.987	0.982	0.903	0.962	0.997	0.982	1	0.979
CN(C)C(=O)Nc1cc(C(C)(C)C)on1	0.918	1.01	0.997	1.01	0.998	0.995	1.01	1.01	0.987	0.989	0.99	0.997	1.01	0.949	0.959	1.06	1	0.942	1.01	1
NC(=O)C1CO1 (stereo not given)	0.657 (active)	0.982	0.971	0.864	0.586 (active)	0.972	0.912	0.929	1.01	0.933	0.93	0.957	0.946	0.989	0.923	0.995	1.02	0.949	0.895	0.946
O=C(O)CCCc1c[nH]c2ccccc12	1.13	1.01	1.01	0.776	0.994	0.971	0.979	1.01	1.01	0.954	1.01	0.955	0.962	1.07	0.971	0.832	0.884	0.989	0.922	0.984
CC(C)N(C(=O)C(=O)O)c1ccc(F)cc1	1.04	1.02	1.03	1.02	1.23	1.02	0.993	1.05	1.03	1.01	0.985	1.03	1.02	1.05	1.18	1.05	1	1.04	1	1.01
CC[N+](CC)(CC(=O)Nc1c(C)cccc1C)Cc1ccccc1.O=C([O-])c1ccccc1	1.24	0.992	1.05	1.04	1.11	0.999	0.993	0.98	1.04	1	1.04	1.01	1.04	1.14	1.02	0.967	1.05	0.995	1.06	1.05
Cl.NCCO/C=C/[C@H](N)C(=O)O	1.02	0.952	1.08	1.03	1.16	1	1.01	1.05	1.02	1.03	0.947	1.03	1.02	1.08	0.981	0.853	1.02	0.8	0.828	1.01
CCCCC(CC)CN1C(=O)C2C(C1=O)[C@H]1C=C[C@@H]2C1 (mixture of isomers)	1.11	1	1.03	0.974	1.06	0.985	0.972	1.05	1.03	1.12	1.03	1.01	1.03	0.93	1.01	1.06	1.04	1.03	0.79 (active)	0.977
C/C=C/C(=O)Oc1c(C(C)CCCCCC)cc([N+](=O)[O-])cc1[N+](=O)[O-] (mixture of isomers)	1	0.285 (active)	0.0314 (active)	0.0151 (active)	0.0105 (active)	0.569 (active)	0.448 (active)	0.289 (active)	0.0443 (active)	0.789 (active)	0.509	0.976	0.985	0.665 (active)	0.94	0.273 (active)	0.41 (active)	0.679	0.288 (active)	0.00823 (active)
COC(=O)c1ccc(C(=O)OC)cc1	0.99	0.964	0.978	1.01	1.02	0.991	0.972	0.993	1.01	1.01	0.981	1	0.989	1	1.01	0.981	0.958	0.989	0.993	0.993
CN(C)C=O	1.08	0.991	1.05	0.936	1.05	1.01	1.05	1.13	0.999	1.01	1.04	1.03	1.03	0.998	1.11	1.01	1.03	1.05	0.998	1.02

Structure (SMILES)	growth AUC [1]	growth AUC [2]	growth AUC [3]	growth AUC [4]	growth AUC [5]	growth AUC [6]	growth AUC [7]	growth AUC [8]	growth AUC [9]	growth AUC [10]	growth AUC [11]	growth AUC [12]	growth AUC [13]	growth AUC [14]	growth AUC [15]	growth AUC [16]	growth AUC [17]	growth AUC [18]	growth AUC [19]	growth AUC [20]
Oc1c(Cl)cc(Cl)c(Cl)c1Cc1c(O)c(Cl)cc(Cl)c1Cl	0.193 (active)	0.0131 (active)	0.0212 (active)	0.0142 (active)	0.00917 (active)	0.00403 (active)	0.0126 (active)	0.0988 (active)	0.0083 (active)	0.0126 (active)	0.19 (active)	0.867	0.856	0.0106 (active)	0.078 (active)	0.037 (active)	0.0796 (active)	0.018 (active)	0.026 (active)	0.0156 (active)
C=CCO/N=C(\CCC)C1=C([O-])CC(C)(C)C(C(=O)OC)C1=O.[Na+] (stereo not given)	1.2	1	1.03	0.933	1.07	1.02	1.01	1.05	1.05	1.03	1.03	1.02	1.02	1.12	1.12	0.892	1.04	1.05	1.01	1.06
FC(F)(F)/N=C1\SC(=Nc2ccccc2)N(c2ccccc2)\C1=N\C(F)(F)F	0.949	0.933	0.96	0.947	0.925	1.01	0.924	1.03	0.984	0.907	0.983	0.962	0.96	1.3	0.653	0.903	1.09	1.13	0.949	0.908
CC(C)N(C(=O)CS(=O)(=O)[O-])c1ccccc1.[Na+]	1.01	1.02	1.02	1.04	0.909	0.955	1.05	1.29	1.06	0.967	0.982	0.978	0.988	1.07	1.09	0.948	1	0.981	0.96	1
Cc1cccc(C)c1N(CCSCC(O)C(=O)[O-])C(=O)CO.[Na+] (stereo not given)	1.15	0.993	1.02	0.907	1.01	0.98	1.01	1.05	0.992	0.913	1.04	0.977	0.97	1.07	0.984	0.849	0.95	1.01	0.927	0.99
Clc1ccc(Sc2cc(Cl)c(Cl)cc2Cl)cc1	1.05	0.943	0.993	1.04	0.985	0.98	0.984	0.986	1	0.936	0.964	0.972	0.984	0.943	1.04	0.86	1.05	1.1	1.01	0.976
CC1=C(C(=O)Nc2ccccc2)CCCO1	0.955	0.992	1.01	1.01	0.951	0.99	1.06	1.15	1.01	1.01	1.01	0.992	0.981	0.974	0.969	0.952	1.03	1.05	0.974	1.01
CCOCOc1ccc(C(=O)Nc2cccc(Cl)c2Cl)cc1	1.04	0.855	0.881	0.972	0.836	0.884	0.912	0.907	1.02	0.956	0.977	0.977	0.953	0.961	0.901	1.05	0.985	0.975	0.976	0.961
CCOC(=O)C1=NOC(c2ccccc2)(c2ccccc2)C1	0.86	1.03	0.971	0.995	0.979	0.926	0.932	0.966	0.974	0.993	0.974	0.974	0.997	0.932	0.956	0.99	1.06	0.944	1.14	0.948
COC(=O)C(Cl)Cc1ccc(Cl)cc1 (stereo not given)	1.01	0.921	0.973	0.99	1.03	1.02	0.921	1.01	0.983	0.936	0.962	0.994	0.971	0.994	0.995	0.891	1.06	0.899	1	0.901
CC(C)(NC(=O)NCc1ccccc1Cl)c1ccccc1	1.12	1	1.03	0.925	0.951	1.02	0.983	1.08	1.01	0.96	1.02	1.04	1.03	1.03	1.02	0.978	0.986	1.05	1.02	0.994
CCCCOCCOCCOCc1cc2c(cc1CCC)OCO2	0.968	0.968	0.983	1.01	1.01	0.96	0.948	1.03	1.03	0.98	1.06	1.03	1	0.84	0.992	1.03	1.01	1.07	0.529 (active)	0.924
N#Cc1c(N)nc(NC2CC2)nc1N	0.971	1.03	0.972	1.02	0.984	1.01	0.987	0.899	1.06	1.05	1.01	0.991	0.992	0.935	0.994	0.939	0.972	1.01	1.02	1
O=c1cccc2n1CCn1c-2cccc1=O	1.11	1.03	0.986	0.918	1	0.995	1.02	0.969	0.993	0.98	1.01	0.992	0.968	0.956	0.971	0.982	1.02	0.982	1.04	1.01
COC(=O)c1ccc(CNS(C)(=O)=O)cc1S(=O)(=O)NC(=O)Nc1nc(OC)cc(OC)n1	0.864	0.988	1.02	1.01	0.871	0.991	1.01	0.917	1.02	1.01	1.04	1.02	1.01	1.01	0.977	0.961	0.925	1.07	1.03	1.02
Oc1ccccc1	1.08	0.963	0.991	1.03	0.992	0.997	1.03	0.998	1.02	1	1.03	1	0.983	0.983	1.04	1.08	1.04	0.984	1.04	1.01
